The source made the active and inactive calls.

Consider five compounds from PubChem BioAssay.

The target of one experiment is Albumin (Bos taurus) (UniProt P02769). Briefly: compounds binding labelled BSA control protein – biochemical, small-molecule microarray, Alexa647 label, 635/667 nm fluorescence, artefact control for SMM control protein annotation, profiling panel (AID 1118).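 Further: score merges 667 nm emission intensity and signal-to-noise per printed compound spot.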 Conditions: BSA-A647 binding, fluorescence 635 nm, higher = more signal.
A short description of experiment [1]: probe aXIP binding to arrayed compounds – biochemical, NeuroSMM set, 635/667 nm fluorescence, primary screen (AID 1119).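 Further: probe is the protein aXip251-270 applied at 1 µg/mL to compound-printed slides; binding of probe to printed compounds measured as 667 nm fluorescence plus signal to noise.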 The note with it: small-molecule microarray, higher = more signal, called active from +8 up or from −8 down.
A short description of experiment [2]: probe aNOTCH3 binding on compound microarray – biochemical, small-molecule microarray, 635/667 nm fluorescence, primary screen (AID 1120).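 Further: probe is a biotin-tagged antibody raised against NOTCH3 rather than NOTCH3 protein; score merges spot fluorescence near 667 nm with spot signal to noise.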 The note with it: higher = more signal.
Experiment [3] can be described thus: probe aNOTCH2 binding on compound microarray – biochemical, small-molecule microarray, 635/667 nm fluorescence, primary screen (AID 1121).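 Further: score merges feature fluorescence read at 667 nm with its signal to noise.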 The note with it: higher = more signal.
For experiment [4], the target named is Carbonic anhydrase 2 (Homo sapiens) (UniProt P00918). The experiment can be described thus: compounds binding carbonic anhydrase 2 – biochemical, small-molecule microarray, Alexa647-labelled CAII, profiling panel (AID 1122). Conditions: CAII-A647 binding fluorescence, higher = more signal.
Experiment [5] is described as follows: COS7 lysate on small-molecule microarray, probe aHis, 635 nm (AID 1123).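 Further: z-score combines 667nm fluorescence intensity with signal-to-noise per printed compound spot.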 The note with it: COS7 cell lysate, fluorescence, higher = more signal.
A short description of experiment [6]: probe aLAP1 signal on lysate-treated microarray – cell lysate, small-molecule microarray, COS7 lysate, primary screen (AID 1124).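 Further: lysate comes from COS7 cells expressing LAP1 and is applied at 0.3 µg/mL; score merges spot fluorescence near 667 nm with signal-to-noise over triplicate slides.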 The note with it: probe aLAP1, fluorescence, higher = more signal.
In a further experiment the test system is Sam68 (KHDRBS1). The experiment can be described thus: compounds binding KHDRBS1 protein – biochemical, small-molecule microarray, 635 nm fluorescence, primary screen (AID 1125).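 Further: score merges 667 nm channel intensity with signal to noise over triplicate slides.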 The note with it: higher = more signal.
Experiment [7] has as its system Chordin-like protein 2 (CHRDL2). Briefly: compounds binding chordin-like 2 – biochemical, small-molecule microarray, 635 nm fluorescence, primary screen (AID 1126).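 Further: printed compound slides probed with Chrdl2 protein at 4 µg/mL for 1 h at 4 C; score merges 667 nm emission intensity with signal to noise over three replicate slides.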 The note with it: fluorescence 635 nm, higher = more signal.
The target of experiment [8] is Concanavalin-A (Canavalia ensiformis) (UniProt P02866). Briefly: compounds binding concanavalin A lectin – biochemical, small-molecule microarray, Alexa647 label, 635 nm, artefact control for SMM control protein annotation, primary screen (AID 1127).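 Further: z combines 667 nm emission intensity with signal-to-noise across three replicate slides.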 Conditions: ConA-A647 binding fluorescence, higher = more signal.
Experiment [9] in a line: compounds binding Alexa647 anti-His antibody – biochemical, small-molecule microarray, 635 nm fluorescence, artefact control for SMM control protein annotation, primary screen (AID 1128).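 Further: score merges feature fluorescence with signal-to-noise for each printed compound spot.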 The note with it: higher = more signal.
The subject of experiment [10] is Human papillomavirus type 1a E7 protein (residues 1-88). The experiment can be described thus: HPV1a E7 small-molecule binders, primary screen, biochemical, small-molecule microarray, residues 1-88, 635 nm (AID 1129). The note with it: small-molecule microarray binding, fluorescence 635 nm; higher = more signal.
In experiment [11] the target is Focal adhesion kinase 1 (Homo sapiens) (UniProt Q05397). The experiment can be described thus: PTK2 protein binding on printed compound slides – biochemical, small-molecule microarray, 635/667 nm fluorescence, BSA, DTT, primary screen (AID 1130).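 Further: composite of spot emission at 667 nm and signal to noise over triplicate slides.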 The note with it: 635 nm fluorescence, higher = more signal.
The subject of experiment [12] is Fibrinogen (Alexa647-labelled). The experiment can be described thus: Alexa647-fibrinogen binding to printed small molecules – biochemical, small-molecule microarray, 635/667 nm fluorescence, artefact control for SMM control-protein annotation, profiling panel (AID 1131).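 Further: z-score merges 667 nm fluorescence with per-spot signal-to-noise over triplicate slides.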 Conditions: fibrinogen-A647 binding fluorescence, higher = more signal.
Experiment [13] addresses Follistatin (Homo sapiens) (UniProt P19883). Briefly: FST protein binding to printed compounds – biochemical, small-molecule microarray, 635/667 nm fluorescence, primary screen (AID 1132). The note with it: 635 nm fluorescence, higher = more signal.
Experiment [14] has as its target Fibroblast growth factor 2 (Homo sapiens) (UniProt P09038). Briefly: basic fibroblast growth factor binding to printed compounds – biochemical, small-molecule microarray, 635/667 nm fluorescence, primary screen (AID 1133). Conditions: FGF2, fluorescence 635/667, higher = more signal.
The nature of experiment [15]: JC-1 mitochondrial potential readout, lung cancer cells – cell-based, A549, JC-1 fluorescence, basal, 24 h, 100 nL, profiling panel (AID 1138).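 Further: A549 lung adenocarcinoma cells under basal conditions with no added stimulus; test concentration not given here.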 The note with it: higher = more signal.
Another experiment concerns Lefty1. The experiment can be described thus: Lefty1 protein binding to printed compounds – biochemical, small-molecule microarray, 635/667 nm fluorescence, primary screen (AID 1139). Conditions: fluorescence 635/667, higher = more signal.
Experiment [16] concerns wheat germ agglutinin (Triticum aestivum), Alexa647-labelled. The experiment can be described thus: Alexa647-WGA lectin binding to printed small molecules – biochemical, small-molecule microarray, 635/667 nm fluorescence, artefact control for SMM control-protein annotation, profiling panel (AID 1140).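 Further: score merges 667 nm feature emission with signal to noise over triplicate slides.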 The note with it: WGA-A647 binding, 635 nm fluorescence, higher = more signal.

Experiment [17] deals with Luciferin 4-monooxygenase (Photinus pyralis) (UniProt P08659). The experiment can be described thus: inhibition of purified Photinus pyralis luciferase – biochemical, luminescence, purified enzyme, 2006 set, primary screen (AID 1141).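 Further: cell-free assay with purified firefly luciferase at 100 ng per well in PBS; test concentration not given here.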 The note with it: purified firefly luciferase, SteadyGlo luminescence, 30 min; higher = more signal, called active from +8 up or from −8 down.
Sequence of Luciferin 4-monooxygenase (Photinus pyralis) (P08659 whole entry, looked up): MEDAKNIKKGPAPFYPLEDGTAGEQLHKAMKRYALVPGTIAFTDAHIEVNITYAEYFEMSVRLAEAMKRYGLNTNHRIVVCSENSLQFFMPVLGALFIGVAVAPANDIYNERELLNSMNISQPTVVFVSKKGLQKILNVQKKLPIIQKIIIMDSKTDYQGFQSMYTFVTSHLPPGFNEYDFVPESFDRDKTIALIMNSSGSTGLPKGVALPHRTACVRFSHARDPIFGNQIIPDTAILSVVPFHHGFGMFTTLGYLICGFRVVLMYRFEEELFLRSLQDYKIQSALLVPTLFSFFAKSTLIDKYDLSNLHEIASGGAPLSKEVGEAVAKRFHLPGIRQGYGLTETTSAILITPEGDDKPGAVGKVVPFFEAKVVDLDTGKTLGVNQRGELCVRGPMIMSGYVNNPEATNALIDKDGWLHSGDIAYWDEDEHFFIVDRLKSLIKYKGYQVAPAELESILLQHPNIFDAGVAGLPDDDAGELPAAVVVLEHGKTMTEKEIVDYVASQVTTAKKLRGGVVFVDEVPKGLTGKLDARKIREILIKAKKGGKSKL

Sequence of Concanavalin-A (Canavalia ensiformis) (P02866 whole entry, looked up): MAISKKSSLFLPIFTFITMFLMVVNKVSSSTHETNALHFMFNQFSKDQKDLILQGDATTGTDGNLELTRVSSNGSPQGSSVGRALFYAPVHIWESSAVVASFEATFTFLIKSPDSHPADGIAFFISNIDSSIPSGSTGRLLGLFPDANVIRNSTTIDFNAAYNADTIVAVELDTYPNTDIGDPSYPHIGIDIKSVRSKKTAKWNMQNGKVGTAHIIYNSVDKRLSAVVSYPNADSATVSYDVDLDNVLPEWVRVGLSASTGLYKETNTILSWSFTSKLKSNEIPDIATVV
Sequence of Focal adhesion kinase 1 (Homo sapiens) (Q05397 whole entry, looked up): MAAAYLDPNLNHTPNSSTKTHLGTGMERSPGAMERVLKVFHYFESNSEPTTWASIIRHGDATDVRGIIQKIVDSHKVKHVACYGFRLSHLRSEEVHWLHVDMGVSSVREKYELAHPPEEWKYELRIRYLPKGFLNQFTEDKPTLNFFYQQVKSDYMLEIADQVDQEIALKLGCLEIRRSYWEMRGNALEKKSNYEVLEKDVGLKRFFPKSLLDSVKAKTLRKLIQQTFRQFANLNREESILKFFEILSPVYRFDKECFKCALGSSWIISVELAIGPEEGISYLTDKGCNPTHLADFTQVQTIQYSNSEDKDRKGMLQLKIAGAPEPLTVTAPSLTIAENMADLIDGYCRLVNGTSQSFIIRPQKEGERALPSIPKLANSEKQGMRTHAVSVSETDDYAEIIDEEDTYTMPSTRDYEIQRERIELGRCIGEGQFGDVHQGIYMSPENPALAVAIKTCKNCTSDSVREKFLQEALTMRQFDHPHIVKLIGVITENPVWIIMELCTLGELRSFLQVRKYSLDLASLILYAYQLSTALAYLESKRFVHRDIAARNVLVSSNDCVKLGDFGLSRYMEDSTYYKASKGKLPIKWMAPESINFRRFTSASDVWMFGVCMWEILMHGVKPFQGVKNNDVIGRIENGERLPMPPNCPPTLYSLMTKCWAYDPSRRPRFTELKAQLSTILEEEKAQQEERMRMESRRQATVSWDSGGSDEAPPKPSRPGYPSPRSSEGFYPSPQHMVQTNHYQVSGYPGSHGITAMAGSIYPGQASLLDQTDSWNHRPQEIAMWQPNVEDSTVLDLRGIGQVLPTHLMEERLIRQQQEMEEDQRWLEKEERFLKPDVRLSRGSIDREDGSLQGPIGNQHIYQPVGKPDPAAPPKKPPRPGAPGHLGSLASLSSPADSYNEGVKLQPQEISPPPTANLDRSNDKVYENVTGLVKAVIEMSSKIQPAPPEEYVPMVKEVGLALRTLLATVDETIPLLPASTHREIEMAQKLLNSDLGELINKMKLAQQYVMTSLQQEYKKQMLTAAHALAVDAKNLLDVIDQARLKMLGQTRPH
Sequence of Fibroblast growth factor 2 (Homo sapiens) (P09038 whole entry, looked up): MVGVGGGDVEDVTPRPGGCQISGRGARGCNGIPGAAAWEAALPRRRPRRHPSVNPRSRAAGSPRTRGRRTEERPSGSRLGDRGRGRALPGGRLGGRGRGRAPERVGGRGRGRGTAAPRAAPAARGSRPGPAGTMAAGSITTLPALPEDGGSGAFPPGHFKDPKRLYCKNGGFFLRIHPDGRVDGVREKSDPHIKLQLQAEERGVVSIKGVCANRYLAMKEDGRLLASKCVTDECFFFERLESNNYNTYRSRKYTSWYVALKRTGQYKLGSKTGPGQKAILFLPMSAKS
Sequence of Albumin (Bos taurus) (P02769 whole entry, looked up): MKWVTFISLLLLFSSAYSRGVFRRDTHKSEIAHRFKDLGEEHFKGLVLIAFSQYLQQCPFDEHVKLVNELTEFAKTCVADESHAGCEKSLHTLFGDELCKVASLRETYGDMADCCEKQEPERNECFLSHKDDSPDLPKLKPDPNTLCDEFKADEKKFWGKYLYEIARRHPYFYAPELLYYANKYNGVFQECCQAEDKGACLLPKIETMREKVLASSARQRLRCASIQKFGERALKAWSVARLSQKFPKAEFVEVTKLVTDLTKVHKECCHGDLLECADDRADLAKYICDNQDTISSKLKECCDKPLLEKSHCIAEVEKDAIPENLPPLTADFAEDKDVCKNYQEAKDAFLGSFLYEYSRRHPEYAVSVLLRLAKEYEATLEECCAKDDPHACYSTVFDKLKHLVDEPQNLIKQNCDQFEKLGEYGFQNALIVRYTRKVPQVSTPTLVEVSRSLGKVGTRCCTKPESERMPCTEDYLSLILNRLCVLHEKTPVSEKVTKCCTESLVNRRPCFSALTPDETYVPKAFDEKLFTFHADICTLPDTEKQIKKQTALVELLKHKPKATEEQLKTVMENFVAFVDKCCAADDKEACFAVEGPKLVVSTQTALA
Sequence of Follistatin (Homo sapiens) (P19883 whole entry, looked up): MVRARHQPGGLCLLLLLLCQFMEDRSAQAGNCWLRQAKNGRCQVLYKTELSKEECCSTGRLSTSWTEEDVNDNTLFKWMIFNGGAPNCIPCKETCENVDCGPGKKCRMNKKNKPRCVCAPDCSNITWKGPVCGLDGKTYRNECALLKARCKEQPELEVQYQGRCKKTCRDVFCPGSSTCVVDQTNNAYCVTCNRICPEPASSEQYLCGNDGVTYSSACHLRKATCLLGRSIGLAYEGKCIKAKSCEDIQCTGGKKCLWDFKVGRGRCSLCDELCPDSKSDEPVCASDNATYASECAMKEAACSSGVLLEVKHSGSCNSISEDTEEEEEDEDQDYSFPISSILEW

As for `O=C1C[C@@H](O)[C@@H](O)[C@@H]2[C@@H]3C(=O)N(c4cccc(Oc5ccccc5)c4)C(=O)[C@@H]3CC[C@@H]12`, the composite z-score in the experiment with Albumin (Bos taurus) amounted to 0.164; in experiment [2] it was 0.0496; in [3], 0.0364; in experiment [4], 0.285; in experiment [5], 0.625; in experiment [6], 0.318. The composite z-score in the experiment on Sam68 (KHDRBS1) worked out at 1.03; in experiment [7] it was 0.364; in experiment [8], 0.899; in experiment [9], 0.161; in experiment [10] it was 0.783; in experiment [11] it was 0.35. The composite z-score in experiment [12] was found to be 0.725; in experiment [13] it was 0.91; in [14] it was 0.679; in the experiment on Lefty1, 0.661; in experiment [16], 0.428. Also, the composite Z-score in experiment [1] is -0.397 (inactive). Further, the z-score is 0.844 in [15] and -0.44 (inactive) in experiment [17].
As to `COc1ccc(O[C@H]2C=C[C@@H](c3ccccc3)O[C@@H]2COC(=O)CCC(C)=NOC(C)CN2CCCCc3nc(C)c(C)cc32)cc1` (stereo not given in full), the composite z-score in the experiment with Albumin (Bos taurus) was -0.485; in experiment [2] it was -0.0918; in experiment [3], -0.179; in [4], 0.456; in experiment [5] it was 0.121; in experiment [6] it was -0.312. Besides, the composite z-score in the experiment with Sam68 (KHDRBS1) was -0.433; in experiment [7] it was -0.101; in [8] it was -0.929; in experiment [9], 4.16; in experiment [10], -0.303; in experiment [11] it was 0.214. Besides, the composite z-score in experiment [12] was -0.78; in experiment [13], 0.0731; in experiment [14] it was -0.442; with Lefty1, -0.214; in experiment [16] it was 0.878. In [1], the composite Z-score is 0.105 (inactive). Also, the values for the z-score in [15] and in experiment [17] were 0.752 and 0.731 (inactive), respectively.
For the compound `CC(C)=C1C(=O)C(c2ccccc2)=C2CN3C(=O)N(CCc4ccccc4)C(=O)[C@]3(Cc3ccc(F)cc3)[C@H]21`, the composite z-score with Albumin (Bos taurus) was 0.697; in [2] it was 0.186; in [3], 0.148; in experiment [4], 0.306; in [5], 1.04; in experiment [6], 0.34. Also, the composite z-score in the experiment on Sam68 (KHDRBS1) was 0.639; in experiment [7] it was -2.22; in [8] it was -1.05; in [9], 1.59; in experiment [10], -0.205; in [11] it was -0.0639. Besides, the composite z-score in experiment [12] is -1.43; in experiment [13], -0.968; in experiment [14], -0.412; in the experiment with Lefty1, -1.2; in experiment [16] it was 0.338. Also, the composite Z-score in experiment [1] was 1.87 (inactive). Also, the z-score was 1.27 in [15] and 0.98 (inactive) in experiment [17].
Consider `CC(=O)O[C@H]1C2=C(C(=O)[C@@H]3O[C@@H]31)[C@H]1C(C)O[C@@H]2[C@@]23C(=O)[C@@H]4O[C@@H]4[C@@H](O)C2=CO[C@H](C)[C@@H]13` (stereo not given in full), for which the composite z-score is 0.922 with Albumin (Bos taurus); 0.0026 in experiment [2]; -0.0937 in experiment [3]; -0.0716 in [4]; -0.519 in experiment [5]; -0.283 in [6]. Moreover, the composite z-score was -0.113 in the experiment on Sam68 (KHDRBS1); 0.249 in experiment [7]; -0.629 in experiment [8]; 0.0831 in experiment [9]; 0.154 in [10]; -0.0962 in experiment [11]. Also, the composite z-score in experiment [12] is -0.735; in experiment [13] it was -0.419; in [14] it was 0.877; with Lefty1, 0.0364; in [16] it was -0.933. Also, the composite Z-score in experiment [1] was 0.112 (inactive). Moreover, the z-score in experiment [15] was -1.12; in [17], 0.327 (inactive).
For the compound `CCCC=C(CCC)[C@@H](NC(=O)c1ccc(-c2ccccc2)cc1)c1ccc(C(=O)OC)cc1`, the composite z-score with Albumin (Bos taurus) is 0.127; in experiment [2] it was 0.197; in [3], 0.0382; in experiment [4], 0.185; in experiment [5], 2.41; in [6], -0.075. In addition, the composite z-score in the experiment with Sam68 (KHDRBS1) was 1.26; in experiment [7], -0.955; in experiment [8], 0.724; in [9], 0.377; in [10], 1.19; in experiment [11] it was 0.296. Moreover, the composite z-score in experiment [12] was 0.967; in experiment [13] it was 0.142; in experiment [14], -0.558; in the experiment with Lefty1, -0.182; in experiment [16], 1.2. Also, the composite Z-score in experiment [1] was 0.0503 (inactive). Moreover, the z-score is -0.457 in [15] and 1.93 (inactive) in experiment [17].
